# Mcl1 Bid PPI = Mcl-1/Bid binding inhibitors, primary screen, biochemical, TR-FRET, 1536-well; Induced myeloid leukemia cell differentiation protein Mcl-1 (Homo sapiens), Q07820; TR-FRET Mcl-1/Bid-Dy647 peptide binding; inhibition, % at 21.7 µM; 0.97% of 220,000 active; AID 1021, 2008;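 active means compounds that cut the binding signal by more than half at the single screening dose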;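 further: His-tagged Mcl-1 with europium anti-His antibody binding Bid BH3 peptide; 0% = Mcl-1 plus peptide wells and 100% = peptide-only wells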
# Target sequence (Q07820 whole entry, looked up): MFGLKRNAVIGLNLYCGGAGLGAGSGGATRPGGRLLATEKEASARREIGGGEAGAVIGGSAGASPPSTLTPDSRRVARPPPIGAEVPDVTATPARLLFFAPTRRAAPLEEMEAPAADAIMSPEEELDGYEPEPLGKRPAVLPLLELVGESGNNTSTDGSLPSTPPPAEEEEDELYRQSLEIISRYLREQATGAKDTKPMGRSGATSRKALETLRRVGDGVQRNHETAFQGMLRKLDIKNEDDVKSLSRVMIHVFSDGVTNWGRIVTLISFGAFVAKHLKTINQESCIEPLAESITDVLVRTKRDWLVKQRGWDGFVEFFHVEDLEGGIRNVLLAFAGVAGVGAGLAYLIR
# Mcl1-Noxa inh = Mcl-1/Noxa binding inhibitors, primary screen, biochemical, TR-FRET, 1536-well. Induced myeloid leukemia cell differentiation protein Mcl-1 (Homo sapiens), Q07820. TR-FRET Mcl-1/Noxa peptide binding, 2 h. inhibition, % at 21.7 µM. 1.5% of 220,000 active. AID 1022, 2008;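 active means compounds that cut the protein-peptide binding signal by more than 50% relative to plate controls in a single-dose test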;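 further: His-tagged Mcl-1 with rhodamine Noxa BH3 peptide and terbium anti-His antibody; 0% = Mcl-1 plus Noxa peptide wells and 100% = peptide-only wells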
# Mcl-1 Bim block = inhibitors of Bim peptide binding to Mcl-1, primary screen, biochemical, bead-based flow cytometry, multiplex | Induced myeloid leukemia cell differentiation protein Mcl-1 (Homo sapiens), Q07820 | Bim peptide-Mcl-1 binding | inhibition, % at 10 µM | 0.1% of 190,000 active | AID 1009, 2008; in the data active means inhibition above about 40%;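 further: 0% = no compound tracer wells and 100% = peptide blocker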
# MCL1 BIM primary = inhibitors of MCL1 binding to BIM-BH3, primary screen, biochemical, fluorescence polarization; Induced myeloid leukemia cell differentiation protein Mcl-1 (Homo sapiens), Q07820; GST-MCL1 / FITC-Bim-BH3 fluorescence polarization; inhibition, % at 10.9 µM; 0.68% of 320,000 active; AID 2057, 2009;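 active means inhibition above the mean inhibition of all tested compounds plus 3 SD, set per campaign, cut at about 40% in these data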;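 further: 0% = DMSO wells and 100% = unlabeled Bim-BH3 peptide control; higher means more loss of mP so more displacement of Bim peptide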
# L929 necroptosis = inhibitors of zVAD-triggered necroptosis, primary screen, L929 cells; AID 1377, 2008; 0.38% of 220,000 active; viability rescue, % at 10 µM; L929 zVAD necroptosis rescue, ATP luminescence, 24 h; with zVAD 60 µM;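 active means activation, scaled between plate controls, above about 75%, limit read from the data; inactive means activation under that limit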;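 further: 0% = zVAD with DMSO and 100% = DMSO alone without zVAD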
# TNF death inh = inhibitors of TNF-alpha triggered necroptosis, primary screen, cell-based, Jurkat FADD-/-, single concentration | Jurkat FADD-/- TNF necroptosis rescue, ATP luminescence, 24 h; 0 = TNF only, 100 = no-TNF cells | activation (protection from cell death), % at 10 µM | 0.068% of 220,000 active | AID 463075, 2010;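 active means activation, meaning protection from cell death, of at least 50% relative to plate controls; inactive means activation below 50%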;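 further: necroptosis triggered by 40 ng/mL TNF-alpha added together with compound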
# * = called active by the depositor; . = no result shown. Sampled rows, rich in hits. Any-hit rate of the full collection: about 2.4%.
SMILES,Mcl1 Bid PPI,Mcl1-Noxa inh,Mcl-1 Bim block,MCL1 BIM primary,L929 necroptosis,TNF death inh
CCc1ccccc1NC(=O)Cn1nc(C(F)(F)F)c2c1CCC2,-1.6,-2.4,0.0,0.6,-1.1,-1.1
CCCCN1CC(O)=C(c2nc(-c3ccc(Cl)cc3)cs2)C1=N,46.9,63.7*,5.0,0.9,0.5,0.0
CC(NC(=O)C(=O)c1cn(CC(=O)N2CCOCC2)c2ccccc12)c1ccccc1 (stereo not drawn),.,.,.,-4.3,.,.
COc1ccc(/C=N/n2c(-c3ccccc3)n[nH]c2=S)cc1,.,.,.,-9.0,.,.
COc1ccc2nc(NC(=O)CC3Oc4ccccc4NC3=O)sc2c1 (stereo not drawn),-11.8,-0.9,.,6.4,2.3,2.6
CCCOc1ccc(-c2nn(-c3ccccc3)cc2/C=C2\SC(N)=NC2=O)cc1,-7.9,-28.6,-3.0,0.7,0.4,0.7
COc1cccc(-n2c(SCc3ccccn3)nc3c(c2=O)SCC3)c1,82.1*,13.5,-2.0,5.1,-0.6,0.0
COc1ccccc1P(=O)(Cc1ccccc1[N+](=O)[O-])c1ccccc1 (stereo not drawn),.,.,.,-3.5,.,.
CCSc1nnc(NC(=O)C(Cc2ccccc2)n2cccc2)s1 (stereo not drawn),64.5*,28.1,0.0,6.9,0.8,1.2
COC(=O)c1c(C)[nH]c(C(C)=O)c1C,0.8,8.1,-3.0,7.7,0.0,-1.4
O=C(Nc1cccc(-c2cn3cccnc3n2)c1)c1ccc2c(c1)OCO2,41.2,57.0*,-1.0,0.6,1.0,-1.1
Cc1ccc(N(C(=O)CCCC(=O)Nc2ccccn2)C(C(=O)NC2CCCC2)c2ccc(O)cc2)cc1C (stereo not drawn),.,.,.,-6.1,.,.
Cn1nnnc1SCC(=O)Nc1cc(C(C)(C)C)nn1-c1ccccc1,-5.8,5.7,-2.0,7.8,0.5,1.0
CC(C)Cc1ccc(CN2CCCC(NC(=O)CSc3nncn3C)C2)cc1 (stereo not drawn),.,.,.,0.5,.,.
Cc1ccc(-n2nc3c(c2NC(=O)CC(C)C)CS(=O)(=O)C3)c(C)c1,.,.,.,-2.4,.,.
CC(=O)Oc1ccc(Cl)cc1/C=C/c1ccc2ccccc2n1,97.4*,21.8,-7.0,-1.2,34.0,-3.7
CCN(CC)c1ccc(NC(=O)Cn2cc3c(n2)CCC(C)C3)c(C)c1 (stereo not drawn),-9.1,60.7*,2.0,-0.8,2.5,1.6
Cn1cc(CN2C[C@]3(C)C[C@H]2CC(C)(C)C3)c(-c2ccc3c(c2)OCCO3)n1,-19.6,11.2,50.0*,12.1,-0.8,0.0
COc1ccc(CNC(=O)c2nnn(-c3cccc(C(F)(F)F)c3)c2N)cc1,0.8,-11.1,-1.0,8.2,2.8,1.3
COc1ccccc1N(CC(=O)NCCN1CCOCC1)S(=O)(=O)c1ccccc1,.,.,.,0.8,.,.
N#Cc1ccsc1NC(=O)c1cccc([N+](=O)[O-])c1,-29.2,53.9*,0.0,10.0,1.6,-0.2
Cc1sc2nc(CN3CCN(c4ccc(O)cc4)CC3)[nH]c(=O)c2c1C,-36.3,67.1*,.,16.8,0.6,0.9
COc1ccc(-c2csc(NC(=S)NC(=O)c3cccs3)n2)cc1OC,-87.2,82.0*,0.0,.,0.1,-4.8
NC(=O)c1ccc(-n2nnnc2SCc2ccccc2)cc1,-4.2,21.8,5.0,1.6,0.8,0.4
COc1cccc(NC(=O)COC(=O)c2ccccc2C(=O)N2CCN(c3ccccc3)CC2)c1,-8.7,2.2,0.0,49.7*,1.4,-1.9
CN(CC(=O)Nc1cccc(F)c1)C(=O)C1CCN(S(=O)(=O)c2ccc3c(c2)OCCO3)CC1,.,.,.,-10.5,.,.
Cc1cc(Cl)ccc1C(=O)C1CCCN(C(=O)c2cnn(C(C)C)c2)C1 (stereo not drawn),.,.,.,1.7,.,.
O=Cc1cn(-c2ccccc2)nc1-c1cc2cc(O)ccc2oc1=O,61.2*,37.6,-2.0,-14.0,-0.6,-2.5
Cc1cc(NC(=O)CSc2nnc(NC(=O)C3CC(=O)N(c4ccccc4)C3)s2)no1 (stereo not drawn),50.5*,-55.9,2.0,-20.3,0.0,1.9

# Screening results: PubChem BioAssay, several laboratories
